KinaseGlo FLuc = Counterscreen for Luciferase (Kinase-Glo TM) Inhibition; Potency, µM (highest dose often 38.3 µM), for inactives: at the top dose activity change, negative = inhibition, actives largely listed as inhibitors; Luciferin 4-monooxygenase (Photuris pensylvanica), Q27757; Kinase-Glo luciferase, ATP luminescence, 8 min; AID 1379, 2008; 0.28% of 200,000 active; also: potency is read from the fitted curve at half-maximal effect; % is scaled to controls: 0 for no effect and ±100 for the full control effect; nearly all actives have a fitted effect of over 60% in size
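Light output from Kinase-Glo luciferase with luciferin and 10 uM ATP in 50 mM imidazole pH 7.2, KCl, MgCl2, Tween 20, BSA; compound pin-delivered, 8-min ambient incubation, then luminescence read.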
IMPase Li inh = qHTS Assay for Identifying the Cell-Membrane Permeable IMPase Inhibitors: Potentiation with Lithium; Potency, µM (top dose mostly 59.4 µM), for inactives: at the top dose activity, negative = IMPase inhibition, actives largely listed as inhibitors; 0.35% of 210,000 active; CHO-M1 cells, IP1 TR-FRET (IP-One), carbachol + lithium;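 also: IP1 builds up when IMPase is blocked and the TR-FRET signal falls; potency is read from the fitted curve at half-maximal effect; plate controls were basal vehicle for no effect and high inhibitor control for full effect; nearly all actives have a fitted effect of over 50% in size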
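CHO cells stably expressing M1 receptor (2000/well) were cultured 16–30 h, then exposed to compounds with a small lithium addition for 30 min at 37C. IP1 was measured by TR-FRET competition; AC50 from Hill fits.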
TCR activator = Activators of T cell receptors: qHTS campaign; 330,000 tested, under 10 active; Potency, µM (series often up to 9.22 µM), for the others: top-dose activation of IL-2 secretion, usual class: activators; primary human leukocytes, anti-CD3, IL-2 HTRF, 48 h; also: % of control where 0% means no effect
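TCR engagement came from a-CD3 beads alone, with compounds added to primary human leukocytes for 48 hr. Secreted IL-2 bridged europium cryptate- and d2-labelled anti-IL-2 antibodies, giving FRET emission at 665nm after 320nm excitation.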
Lamin A splicing = qHTS Assay for Modulators of Lamin A Splicing; Potency, µM (doses to about 46.1 µM), inactives show at the highest dose ratio change, negative = inhibition, hits mostly inhibitors; 0.01% of 200,000 active; HeLa LMNA splicing GFP/RFP minigene ratio, 48 h; active = well fitted inhibition curve with a large enough effect in the signal ratio, with a control signal flat, not every such curve was filed as active; inconclusive = small, poorly fitted or top-dose-only effect, or effect the other way, or a change in a side signal; the % refers to the signal ratio; also: potency is read from the fitted curve at half-maximal effect; % is scaled to controls: 0 for no effect and ±100 for the full control effect
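Read-out is the ratio of GFP to DsRed2 object intensity, acquired by 488 nm laser-scanning cytometry on HeLa lamin A-EGFP minigene reporter cells. Compound incubation 48 hrs at 37 °C in Opti-MEM with 2% FBS; DMSO 0.5% final.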
Active calls of the source: *; ! = a repeat was not active; [ ] = another dose, or the depositor's remark. An excerpt weighted towards active compounds, which were near 0.34% of everything screened. Unless noted, calls follow the shape of the dose curve; as a rule, active = well fitted curve in the direction sought with a large enough effect; inconclusive = small, poorly fitted or top-dose-only effect, or another doubt; inactive = no such curve, though single readings can be large; an effect the other way counts as inactive or inconclusive.

`O=C(CCCCCn1c(=S)[nH]c2ccc(N3CCOCC3)cc2c1=O)NCc1ccc(Cl)cc1` gave KinaseGlo FLuc 2%, IMPase Li inh 11µM* and Lamin A splicing -5%[46 µM].
CCC(C)c1ccc(NC(=O)c2cccnc2)cc1 (stereo not drawn) was read as KinaseGlo FLuc -1%, IMPase Li inh 25%[38.3 µM], TCR activator 3% and Lamin A splicing -10%.
Screening COc1cccc(-n2nc3c(=S)[nH]nc(C)c3c2C)c1 returned KinaseGlo FLuc -3%, IMPase Li inh inconclusive, TCR activator -33% and Lamin A splicing 11%.
`COc1ccc(-c2nnc(NC(=O)C(C)C)s2)c(OC)c1` gave KinaseGlo FLuc 2%, IMPase Li inh 13µM*, TCR activator -4% and Lamin A splicing 9%.
`O=C(O)CCSc1nc2ccccc2c(=O)[nH]1` gave KinaseGlo FLuc 2%, IMPase Li inh 5%, TCR activator 0%[46.1 µM] and Lamin A splicing -5%.
Screening Nc1c(C(=O)Nc2ccc(Br)cc2)sc2nc(-c3ccco3)ccc12 returned KinaseGlo FLuc -9%, IMPase Li inh 11µM*, TCR activator -6% and Lamin A splicing inconclusive.
For COCCn1c(=NC(=O)c2cc(-c3cccs3)nc3ccccc23)sc2cc(S(N)(=O)=O)ccc21 the results were KinaseGlo FLuc -3%, IMPase Li inh -8%, TCR activator 0%[46.1 µM] and Lamin A splicing -16%.
Screening C=CCN=C1NN=C(c2cc(C)n(CCOC)c2C)CS1 returned KinaseGlo FLuc -28%, IMPase Li inh 10%, TCR activator 0%[46.1 µM] and Lamin A splicing 0%.
`COc1ccc(-c2cc(C(=O)O)c3ccccc3n2)c(OC)c1` gave KinaseGlo FLuc 4%, IMPase Li inh 0%[38.3 µM], TCR activator 3% and Lamin A splicing 10%.
Screening Cc1ccc(-c2ocnc2C(=O)N2CCOCC2)cc1 returned TCR activator 9%.
For O=C(NN=C1CCCC1)c1n[nH]c2c1CCCC2 the results were KinaseGlo FLuc 13µM*, IMPase Li inh 2%, TCR activator 4% and Lamin A splicing 5%[46 µM].
Cn1c(O)c(C=NCC2CCNCC2)c(=O)n(C)c1=O was read as KinaseGlo FLuc 1%, IMPase Li inh 8%, TCR activator 8%[46.1 µM] and Lamin A splicing 8%.
`Fc1ccc(NCc2cn3ccccc3n2)cc1` gave KinaseGlo FLuc 11µM*, IMPase Li inh 9%[38.3 µM], TCR activator -1% and Lamin A splicing 6%.
Screening Cc1nc(-c2ccccc2)sc1C1(C)CC(c2c(Cl)cccc2Cl)=NO1 (stereo not drawn) returned TCR activator -2%.
Screening Cc1c(Br)c([N+](=O)[O-])nn1CC(=O)N(C)Cc1ccccc1 returned KinaseGlo FLuc -2%, IMPase Li inh 9%, TCR activator 1% and Lamin A splicing inconclusive.
`Cc1ccsc1/C=N\NC(=O)c1n[nH]c2c1CCC2` gave KinaseGlo FLuc 7.1µM*, IMPase Li inh 2%, TCR activator -5%[46.1 µM] and Lamin A splicing inconclusive.
`COc1ccc(NC(=O)c2cc(-c3ccc(C)o3)nc3ccccc23)cc1OC` gave KinaseGlo FLuc 6.3µM*, IMPase Li inh 21%[38.3 µM], TCR activator 14% and Lamin A splicing -9%.
Screening CCN(CC)CCN1C(=O)C(O)=C(C(=O)c2sc(C)nc2C)C1c1cccnc1 (stereo not drawn) returned KinaseGlo FLuc -1%, IMPase Li inh 19%[38.3 µM], TCR activator 4% and Lamin A splicing 15%.
Screening CCOC(=O)c1sc(NC(=O)c2ccc(C)o2)nc1C returned KinaseGlo FLuc inconclusive, IMPase Li inh -8%[38.3 µM], TCR activator -1% and Lamin A splicing -8%.
For Cc1ccc(-n2nc3c(=S)[nH]nc(C)c3c2C)cc1 the results were KinaseGlo FLuc 6%, IMPase Li inh 4.5µM*, TCR activator -25% and Lamin A splicing -5%.
C=CCN1C(=O)C2(C(C(=O)c3ccc(C)o3)=C(O)C(=O)N2CCCN2CCOCC2)c2ccccc21 (stereo not drawn) was read as TCR activator -3% and Lamin A splicing 8%.
O=C(O)c1cc(-c2ccco2)nc2ccc(Br)cc12 was read as KinaseGlo FLuc -2%, IMPase Li inh 10µM*!, TCR activator 3% and Lamin A splicing inconclusive.
Screening CCN(CC)CCN1C(=O)C(O)=C(C(=O)c2cc3ccccc3o2)C1c1cccnc1 (stereo not drawn) returned KinaseGlo FLuc -3%, IMPase Li inh 10µM*, TCR activator -3% and Lamin A splicing -11%.
Screening CCCc1nc(SCC(=O)NNC(=O)c2ccc(OC)cc2)c2ccccc2n1 returned KinaseGlo FLuc -1%, IMPase Li inh 10µM* and TCR activator 5%.
N#Cc1c(-c2ccc(Br)cc2)cc(-c2cccnc2)nc1N was read as KinaseGlo FLuc -3%, IMPase Li inh 22µM*, TCR activator 0%[46.1 µM] and Lamin A splicing -4%.
`CC1CC(C)CN(C(=O)c2cc3cc(Br)cc(Br)c3o2)C1` (stereo not drawn) gave KinaseGlo FLuc 3%, IMPase Li inh 25%, TCR activator 10% and Lamin A splicing inconclusive.
COc1ccccc1C1C(C(=O)c2cc3ccccc3o2)=C(O)C(=O)N1CCN(C)C (stereo not drawn) was read as KinaseGlo FLuc -7%, IMPase Li inh 8.9µM*, TCR activator -4% and Lamin A splicing 4%.
Screening C/C(=N/N=C/c1ccc(N(C)C)cc1)c1ccccc1 returned KinaseGlo FLuc 8.9µM*, IMPase Li inh -13%, TCR activator 0%[46.1 µM] and Lamin A splicing 8%.
For COCCn1c(C)cc(C2=NNC(=NC3CC3)SC2)c1C the results were KinaseGlo FLuc 7.1µM*, IMPase Li inh 4% and TCR activator -11%.
Cc1ccc2nc(-c3ccc(O)c(O)c3)cn2c1 was read as TCR activator 2%.
`Cc1cc(NC(=O)c2ccccc2)ncc1NC(=O)c1cccs1` gave KinaseGlo FLuc 11µM*, IMPase Li inh -18% and TCR activator 6%.
`Cc1[nH]n(-c2ccccc2)c(=O)c1C=Nc1cnc2ccccc2c1` gave KinaseGlo FLuc -4%, IMPase Li inh 35%[38.3 µM], TCR activator 6% and Lamin A splicing 21%.
`O=C(CS(=O)(=O)c1ccccc1)Nc1nnc(Cc2ccccc2)s1` gave TCR activator -4%.
Screening O=C(C1=C(O)C(=O)N(CCCN2CCOCC2)C1c1ccccn1)c1cc2ccccc2o1 (stereo not drawn) returned KinaseGlo FLuc 0%, IMPase Li inh 11µM*, TCR activator -3% and Lamin A splicing 5%.
`O=C(c1ccc2c(=O)n(-c3ccccc3)c(=S)[nH]c2c1)N1CCN(c2ccccc2)CC1` gave TCR activator 1%.
Screening CCOC(=O)Nc1nnc(-c2ccccc2OC)s1 returned KinaseGlo FLuc 1%, IMPase Li inh 9%, TCR activator -2%[46.1 µM] and Lamin A splicing -10%.
Screening N#Cc1sc2nc(-c3cccs3)cc(-c3ccccc3)c2c1N returned KinaseGlo FLuc 0%, IMPase Li inh 10µM*, TCR activator 1% and Lamin A splicing -6%.
`Cc1ccc(-c2nc(=S)c3c(n2Cc2ccco2)CC(C)(C)OC3)cc1` gave KinaseGlo FLuc -4%, IMPase Li inh 4µM*, TCR activator -5% and Lamin A splicing 0%[0.0737 µM].
O=C(N/N=C/c1c(Cl)cccc1Cl)c1ccc(F)cc1 was read as KinaseGlo FLuc 0%, IMPase Li inh -6%[38.3 µM], TCR activator 5% and Lamin A splicing 8%.
Screening COc1ccc(CNC(=O)C(OC(=O)c2cccs2)C(C)C)cc1 (stereo not drawn) returned TCR activator -52%.

Source: PubChem BioAssay
